According to PubChem BioAssay (EPA / NIEHS):
Several values for one entry are separate records, joined by “and”; a condition that tells them apart may be missing. Equal entries are not always repeated. Results filed as inconclusive are left out. Where a structure was tested more than once in an assay, its records may differ in their call. Activity calls are given as the source filed them. The calls were made as follows, unless noted: active = hit-call score of the fitted dose curve at least 0.9, where 1 is the maximum; inactive = score below 0.9.

Read-out: not listed separately
Test: BSK_4H_Eotaxin3: BioMAP Diversity Plus: 4H Assay for Eotaxin 3 Biomarker Activity (AID 2283000);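 as to outcome: CCL26 protein level quantified by ELISA in parallel with SRB cytotoxicity check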
Conditions: primary human endothelial cells (HUVEC); actives raise or lower the signal
How it was run: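 Readout is Eotaxin-3 (CCL26) level by ELISA in primary human umbilical vein endothelial cells harvested 24 h after chemical exposure; activity fitted in both directions against DMSO control.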
With `CCCCCCCC(=O)OC` the outcome was “inactive”. For `CN(C)CCCN(C)CCCN(C)C`, the outcome was “inactive”. With `CCCCC(CC)COP(=O)(OCC(CC)CCCC)OCC(CC)CCCC` (centres undefined) the AC50 was 20 µM (active). For `CCC(C)N(C)C(=O)c1cc2ccccc2c(-c2ccccc2Cl)n1` (centres undefined), the outcome was “inactive”. In the case of `O=C(O)c1cccnc1`, the outcome is reported as “inactive”. For `CN(C)CCCN1c2ccccc2Sc2ccc(Cl)cc21`, the AC50 was 35.9 µM (active). For `CCCCCCCCCCCCCCCCO`, the outcome was “inactive”. For `CCOCCOCCO`, the outcome was “inactive”. With `C=CCc1ccc(OC)c(OC)c1` the outcome was “inactive”. In the case of `CC1(C)C(=O)NC(=O)N1CO`, the outcome is reported as “inactive”. With `COC(=O)CCCC(=O)OC` the outcome was “inactive”. With `CCCCC(CC)CO` (centres undefined) the outcome was “inactive”. For `CO[C@@H]1COCC[C@@H]1N[C@@H]1CC[C@@](C(=O)N2CCc3ncc(C(F)(F)F)cc3C2)(C(C)C)C1`, the outcome was “inactive”. For `CC(=O)OC1CC(C)OC(C)O1` (centres undefined), the outcome was “inactive”. In the case of `N[C@@H](Cc1c[nH]c2ccccc12)C(=O)O`, the outcome is reported as “inactive”. In the case of `Cc1ccc(C(C)(C)C)c(O)c1`, the outcome is reported as “inactive”. For `c1ccc2occc2c1`, the outcome was “inactive”. For `Cc1occc(=O)c1O`, the outcome was “inactive”. For `CN(C)C(=O)NC1(c2ccccc2)CCN(CCC[C@]2(c3ccc(Cl)c(Cl)c3)CCCN(C(=O)c3ccccc3)C2)CC1`, the outcome was “inactive”. With `CC(=O)S[C@H](C(=O)N[C@H]1Cc2ccccc2[C@H]2CCC[C@@H](C(=O)O)N2C1=O)C(C)C` the outcome was “inactive”. With `COC(=O)CCC(=O)OC` the outcome was “inactive”. In the case of `CCCCCCC(C=O)=Cc1ccccc1`, the AC50 is reported as 36.6 µM (active). For `NC=O`, the outcome was “inactive”. For `CCCCOC(=O)CCCCC(=O)OCCCC`, the outcome was “inactive”. With `CC(=O)O[C@]1(C(C)=O)CC[C@H]2[C@@H]3C=C(Cl)C4=CC(=O)[C@@H]5C[C@@H]5[C@]4(C)[C@H]3CC[C@@]21C` the outcome was “inactive”. In the case of `Nc1nc(Cl)nc2c1ncn2[C@H]1C[C@H](O)[C@@H](CO)O1`, the outcome is reported as “inactive”. In the case of `Oc1ccc(O)cc1`, the AC50 is reported as 20 µM (active). In the case of `CCN(CC)CCOc1ccc(C(=C(Cl)c2ccccc2)c2ccccc2)cc1`, the AC50 is reported as 12.4 µM (active). With `O=C1CCCCC1` the outcome was “inactive”.

Biological target: human Peroxisome Proliferator-activated Receptor alpha (PPARa), PPARA (gene 5465) (UniProt Q07869)
Sequence (Q07869 whole entry, looked up): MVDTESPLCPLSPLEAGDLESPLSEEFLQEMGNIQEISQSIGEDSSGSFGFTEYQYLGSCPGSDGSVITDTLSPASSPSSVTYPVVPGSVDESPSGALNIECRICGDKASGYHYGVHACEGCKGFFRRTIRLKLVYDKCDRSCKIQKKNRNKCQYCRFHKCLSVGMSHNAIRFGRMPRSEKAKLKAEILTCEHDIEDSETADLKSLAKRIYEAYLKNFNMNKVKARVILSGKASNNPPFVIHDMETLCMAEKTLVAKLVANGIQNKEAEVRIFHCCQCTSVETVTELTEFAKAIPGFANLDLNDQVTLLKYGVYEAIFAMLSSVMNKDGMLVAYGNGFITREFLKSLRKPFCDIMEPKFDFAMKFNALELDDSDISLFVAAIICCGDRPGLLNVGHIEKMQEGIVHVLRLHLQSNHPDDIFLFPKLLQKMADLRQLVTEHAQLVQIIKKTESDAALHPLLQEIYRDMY
Test: ATG_PPARa_TRANS: Attagene TRANS-FACTORIAL HepG2 Assay for human Peroxisome Proliferator-activated Receptor alpha (PPARa) (AID 2283001; active = hit-call score of the fitted dose curve at least 0.9, where 1 is the maximum;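 as to AC50: potency for gain of reporter signal over DMSO so agonist or activator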)
Conditions: not given
How it was run: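 Gain-of-signal endpoint: reporter mRNA induction relative to DMSO, detected by fluorescent RT-PCR and capillary electrophoresis. HepG2 cells transiently carried GAL4-UAS-driven reporter units plus NR-Gal4 fusion; exposure lasted 24 h.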
For `CCCCCCCC(=O)OC`, the outcome was “inactive”. With `O=C(O)c1cccnc1` the outcome was “inactive”. With `CN(C)CCCN1c2ccccc2Sc2ccc(Cl)cc21` the outcome was “inactive”. In the case of `CCCCCCCCCCCCCCCCO`, the outcome is reported as “inactive”. In the case of `CCOCCOCCO`, the outcome is reported as “inactive”. For `C=CCc1ccc(OC)c(OC)c1`, the outcome was “inactive”. In the case of `CCCCC(CC)CO` (centres undefined), the outcome is reported as “inactive”. With `N[C@@H](Cc1c[nH]c2ccccc12)C(=O)O` the outcome was “inactive”. With `c1ccc2occc2c1` the outcome was “inactive”. In the case of `Cc1occc(=O)c1O`, the outcome is reported as “inactive”. With `CN(C)C(=O)NC1(c2ccccc2)CCN(CCC[C@]2(c3ccc(Cl)c(Cl)c3)CCCN(C(=O)c3ccccc3)C2)CC1` the AC50 was 4.2 µM (active). In the case of `CCCCCCC(C=O)=Cc1ccccc1`, the AC50 is reported as 27.2 µM (active) and 15.8 µM (active). With `NC=O` the outcome was “inactive”. With `CCCCOC(=O)CCCCC(=O)OCCCC` the outcome was “inactive”. With `CC(=O)O[C@]1(C(C)=O)CC[C@H]2[C@@H]3C=C(Cl)C4=CC(=O)[C@@H]5C[C@@H]5[C@]4(C)[C@H]3CC[C@@]21C` the outcome was “inactive”. In the case of `Nc1nc(Cl)nc2c1ncn2[C@H]1C[C@H](O)[C@@H](CO)O1`, the AC50 is reported as 66.5 µM (active). In the case of `Oc1ccc(O)cc1`, the outcome is reported as “inactive”. For `CCN(CC)CCOc1ccc(C(=C(Cl)c2ccccc2)c2ccccc2)cc1`, the outcome was “inactive”. In the case of `O=C1CCCCC1`, the outcome is reported as “inactive”.

Biological target: human Peroxisome Proliferator-activated Receptor delta (PPARd), PPARD (gene 5467) (UniProt Q03181)
Sequence (Q03181 whole entry, looked up): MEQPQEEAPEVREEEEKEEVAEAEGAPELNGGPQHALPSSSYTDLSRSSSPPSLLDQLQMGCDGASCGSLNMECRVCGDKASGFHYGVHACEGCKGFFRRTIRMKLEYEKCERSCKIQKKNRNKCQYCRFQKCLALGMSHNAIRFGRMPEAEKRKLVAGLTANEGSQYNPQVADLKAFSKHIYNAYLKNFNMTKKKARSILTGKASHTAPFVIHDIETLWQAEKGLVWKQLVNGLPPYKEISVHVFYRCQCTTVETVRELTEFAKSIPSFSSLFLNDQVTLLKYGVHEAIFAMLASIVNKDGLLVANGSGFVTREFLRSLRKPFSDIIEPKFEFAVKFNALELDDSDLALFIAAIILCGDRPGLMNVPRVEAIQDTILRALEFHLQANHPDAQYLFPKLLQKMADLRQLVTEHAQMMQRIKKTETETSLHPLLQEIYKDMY
Test: ATG_PPARd_TRANS: Attagene TRANS-FACTORIAL HepG2 Assay for human Peroxisome Proliferator-activated Receptor delta (PPARd) (AID 2283002; active = hit-call score of the fitted dose curve at least 0.9, where 1 is the maximum)
Conditions: not given
How it was run: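 HepG2 cells transiently transfected with multiplexed GAL4-UAS reporter units and exogenous chimeric NR-Gal4 proteins; 24 h compound exposure. Reporter mRNA measured by RT-PCR, 6-FAM labelling, HpaI digestion and capillary electrophoresis; gain of signal versus DMSO.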
In the case of `CCCCC(CC)COP(=O)(OCC(CC)CCCC)OCC(CC)CCCC` (centres undefined), the outcome is reported as “inactive”. In the case of `CCC(C)N(C)C(=O)c1cc2ccccc2c(-c2ccccc2Cl)n1` (centres undefined), the outcome is reported as “inactive”. For `O=C(O)c1cccnc1`, the outcome was “inactive”. In the case of `CN(C)CCCN1c2ccccc2Sc2ccc(Cl)cc21`, the outcome is reported as “inactive”. For `CCCCCCCCCCCCCCCCO`, the outcome was “inactive”. For `CC1(C)C(=O)NC(=O)N1CO`, the outcome was “inactive”. In the case of `COC(=O)CCCC(=O)OC`, the outcome is reported as “inactive”. With `CO[C@@H]1COCC[C@@H]1N[C@@H]1CC[C@@](C(=O)N2CCc3ncc(C(F)(F)F)cc3C2)(C(C)C)C1` the outcome was “inactive”. With `CC(=O)OC1CC(C)OC(C)O1` (centres undefined) the outcome was “inactive”. With `CN(C)C(=O)NC1(c2ccccc2)CCN(CCC[C@]2(c3ccc(Cl)c(Cl)c3)CCCN(C(=O)c3ccccc3)C2)CC1` the outcome was “inactive”. With `CCCCCCC(C=O)=Cc1ccccc1` the outcome was “inactive”. With `NC=O` the outcome was “inactive”. With `CCCCOC(=O)CCCCC(=O)OCCCC` the outcome was “inactive”. In the case of `CC(=O)O[C@]1(C(C)=O)CC[C@H]2[C@@H]3C=C(Cl)C4=CC(=O)[C@@H]5C[C@@H]5[C@]4(C)[C@H]3CC[C@@]21C`, the AC50 is reported as 100 µM (active) and the outcome is reported as “inactive”. For `Nc1nc(Cl)nc2c1ncn2[C@H]1C[C@H](O)[C@@H](CO)O1`, the outcome was “inactive”. In the case of `CCN(CC)CCOc1ccc(C(=C(Cl)c2ccccc2)c2ccccc2)cc1`, the outcome is reported as “inactive”. For `O=C1CCCCC1`, the outcome was “inactive”.

Read-out: Intercellular Adhesion Molecule 1 (ICAM1), ICAM1 (gene 3383)
Test: BSK_3C_ICAM1: BioMAP Diversity Plus: 3C Assay for Intercellular Adhesion Molecule 1 (ICAM1) Biomarker Activity (AID 2283003)
Conditions: primary human endothelial cells (HUVEC); actives raise or lower the signal
How it was run: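 HUVEC primary cells stimulated under 3C conditions; ICAM1 measured by ELISA 24 h after compound dosing. Curves fitted bidirectionally against the DMSO baseline. Overt cytotoxicity checked by SRB staining of parallel cultures.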
For `CCCCCCCC(=O)OC`, the outcome was “inactive”. For `CN(C)CCCN(C)CCCN(C)C`, the outcome was “inactive”. In the case of `CCCCC(CC)COP(=O)(OCC(CC)CCCC)OCC(CC)CCCC` (centres undefined), the outcome is reported as “inactive”. With `CCC(C)N(C)C(=O)c1cc2ccccc2c(-c2ccccc2Cl)n1` (centres undefined) the outcome was “inactive”. For `O=C(O)c1cccnc1`, the outcome was “inactive”. For `CCCCCCCCCCCCCCCCO`, the outcome was “inactive”. In the case of `CCOCCOCCO`, the outcome is reported as “inactive”. For `C=CCc1ccc(OC)c(OC)c1`, the outcome was “inactive”. In the case of `CC1(C)C(=O)NC(=O)N1CO`, the outcome is reported as “inactive”. For `COC(=O)CCCC(=O)OC`, the outcome was “inactive”. For `CCCCC(CC)CO` (centres undefined), the outcome was “inactive”. In the case of `CO[C@@H]1COCC[C@@H]1N[C@@H]1CC[C@@](C(=O)N2CCc3ncc(C(F)(F)F)cc3C2)(C(C)C)C1`, the outcome is reported as “inactive”. For `CC(=O)OC1CC(C)OC(C)O1` (centres undefined), the outcome was “inactive”. In the case of `N[C@@H](Cc1c[nH]c2ccccc12)C(=O)O`, the outcome is reported as “inactive”. For `Cc1ccc(C(C)(C)C)c(O)c1`, the AC50 was 31.1 µM (active). In the case of `c1ccc2occc2c1`, the outcome is reported as “inactive”. With `Cc1occc(=O)c1O` the outcome was “inactive”. For `CN(C)C(=O)NC1(c2ccccc2)CCN(CCC[C@]2(c3ccc(Cl)c(Cl)c3)CCCN(C(=O)c3ccccc3)C2)CC1`, the outcome was “inactive”. For `CC(=O)S[C@H](C(=O)N[C@H]1Cc2ccccc2[C@H]2CCC[C@@H](C(=O)O)N2C1=O)C(C)C`, the outcome was “inactive”. For `COC(=O)CCC(=O)OC`, the outcome was “inactive”. For `CCCCCCC(C=O)=Cc1ccccc1`, the AC50 was 36.6 µM (active). In the case of `NC=O`, the outcome is reported as “inactive”. For `CCCCOC(=O)CCCCC(=O)OCCCC`, the outcome was “inactive”. In the case of `CC(=O)O[C@]1(C(C)=O)CC[C@H]2[C@@H]3C=C(Cl)C4=CC(=O)[C@@H]5C[C@@H]5[C@]4(C)[C@H]3CC[C@@]21C`, the outcome is reported as “inactive”. With `Nc1nc(Cl)nc2c1ncn2[C@H]1C[C@H](O)[C@@H](CO)O1` the outcome was “inactive”. In the case of `Oc1ccc(O)cc1`, the outcome is reported as “inactive”. In the case of `CCN(CC)CCOc1ccc(C(=C(Cl)c2ccccc2)c2ccccc2)cc1`, the AC50 is reported as 13.7 µM (active). In the case of `O=C1CCCCC1`, the outcome is reported as “inactive”.
